# ± gives the standard deviation.
# Test system: OVCAR-3-derived ovarian cancer stem-like cells (spheroids)
# Experiment: cell growth relative to untreated control; higher = more growth (less inhibition)
# Settings: 2.29 µM; 96 h
# Method in brief: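 Viability of stem-like cells from OVCAR-3 spheroids was assessed with TOX8 resazurin fluorescence at ex 560/em 590 nm. The cells had been trypsin-dissociated, seeded at 50,000 cells/mL in stem cell medium in ultra-low attachment 96-well plates and preincubated 24 h, then treated with compounds at 2.29 uM for 96 h at 37°C, 5% CO2, in 4 replicate wells, with fluorescence read after 4 h. Results were converted to percent growth against untreated wells after blank subtraction and Grubbs outlier removal.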
row,Structure (SMILES),cell growth
1,Cc1cc2c(C(C)C)c(O)c(O)c(C=O)c2c(O)c1-c1c(C)cc2c(C(C)C)c(O)c(O)c(C=O)c2c1O,86 ± 61%
2,C1CN1c1nc(N2CC2)nc(N2CC2)n1,129 ± 82%
3,NC(=O)OCc1c(O)c2c(c(O)c1COC(N)=O)C(=O)C=CC2=O,95.9 ± 14%
4,CC(C)(Br)C(=O)C(Br)Br,88.9 ± 28%
5,CC[C@@]12CCCN3CC[C@]4(c5cccc(OC)c5N(C(C)=O)[C@@H]4CC1)[C@H]32,144 ± 29%
6,CC12C(=O)OC(=O)C1(C)C1CCC2O1 (configuration not stated),91 ± 14%
7,CC[C@@]1(O)C[C@H](O[C@H]2C[C@H](N(C)C)[C@H](O[C@H]3C[C@@H]4O[C@H]5CC(=O)[C@H](C)O[C@H]5O[C@@H]4[C@H](C)O3)[C@H](C)O2)c2c(cc3c(c2O)C(=O)c2c(O)ccc(O)c2C3=O)[C@H]1C(=O)OC,11 ± 3.4%
8,CC(=O)O[C@@H]1C[C@H]2O[C@@H]3C=C(C)CC[C@]3(C)[C@]1(C)[C@]21CO1,48.5 ± 11%
9,COc1cc2c(c3oc4cccc(O)c4c(=O)c13)[C@@H]1C=CO[C@@H]1O2,112 ± 22%
10,O=C([CH-]C(=O)C(F)(F)F)c1ccccc1.O=C([CH-]C(=O)C(F)(F)F)c1ccccc1.O=C([CH-]C(=O)C(F)(F)F)c1ccccc1.O=C([CH-]C(=O)C(F)(F)F)c1ccccc1.[Eu+3].c1ccncc1,104 ± 18%
11,CC(C)c1oc(=O)cc2c1[C@@H](O)[C@H]1OC(=O)[C@@]3(C)[C@@H](O)[C@H]4O[C@H]4[C@@]2(C)[C@@H]13,62.6 ± 32%
12,Cc1cc(N(CCOS(C)(=O)=O)CCOS(C)(=O)=O)ccc1C=Nc1ccc(-c2csc(-c3ccccc3)n2)c(Cl)c1,97.7 ± 47%

# — the supplement of paper PMC3484114
